PMC7862700, “An all-to-all approach to the identification of sequence-specific readers for epigenetic DNA modifications on cytosine”

The sequences below were run against HSF1 (Homo sapiens, UniProt Q00613 1-529) (assay: DAPPL (digital affinity profiling via proximity ligation, sequencing); 10 mM Tris-HCl pH 7.5, 50 mM NaCl, 1 mM DTT, 4% glycerol, room temperature, 30 min; GST-TFs on glutathione beads, 16-mer random dsDNA library, 0.1% formaldehyde crosslink after washing; high values mean tight binding). Settings: protein: recombinant; tags: N-terminal GST; chain copies: 3; dsDNA, one strand shown.
In short: (§1)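 Beads coated with glutathione captured GST-fused human transcription factors that had been expressed in yeast, and the factors were then given DNA barcodes and pooled with a tag-only sample. The pools were incubated with 200 nmole of a random double-stranded 16-mer DNA library in Tris/NaCl/DTT/glycerol buffer for 30 min at room temperature, washed, crosslinked with 0.1% formaldehyde and proximity-ligated with BsaI/T4 ligase at 37 °C for 1 h. PCR amplification and Illumina NextSeq500 sequencing came last. Binding signal is each hexamer's read frequency for a factor divided by its frequency for the tag-only sample.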

HSF1, sequence (Q00613 whole entry, the tested form may be a part): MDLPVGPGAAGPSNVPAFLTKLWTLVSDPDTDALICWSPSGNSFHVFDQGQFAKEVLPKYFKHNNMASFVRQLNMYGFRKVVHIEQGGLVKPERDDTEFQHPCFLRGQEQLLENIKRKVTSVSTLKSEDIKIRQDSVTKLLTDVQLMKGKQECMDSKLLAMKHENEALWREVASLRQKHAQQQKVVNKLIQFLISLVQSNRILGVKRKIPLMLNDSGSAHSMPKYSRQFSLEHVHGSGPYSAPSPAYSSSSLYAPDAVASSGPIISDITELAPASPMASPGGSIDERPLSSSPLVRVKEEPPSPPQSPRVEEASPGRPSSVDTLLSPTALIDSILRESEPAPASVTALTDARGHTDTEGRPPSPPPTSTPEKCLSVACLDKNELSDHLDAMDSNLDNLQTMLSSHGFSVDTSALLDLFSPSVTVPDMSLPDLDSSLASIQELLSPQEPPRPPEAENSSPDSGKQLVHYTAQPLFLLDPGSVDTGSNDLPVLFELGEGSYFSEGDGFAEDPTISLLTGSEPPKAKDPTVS

| Sequence | binding signal |
| --- | --- |
| ATATAC | 1.12 fold enrichment (6-mer frequency, TF over GST control) |
| CTTTCC | 2.13 fold enrichment (6-mer frequency, TF over GST control) |
| ACGTCT | 1.21 fold enrichment (6-mer frequency, TF over GST control) |
| TCTACT | 1.51 fold enrichment (6-mer frequency, TF over GST control) |
| TTGGTT | 1.18 fold enrichment (6-mer frequency, TF over GST control) |
| GTTCTG | 1.84 fold enrichment (6-mer frequency, TF over GST control) |
| ATGGTT | 1.25 fold enrichment (6-mer frequency, TF over GST control) |
| TCCTTG | 1.15 fold enrichment (6-mer frequency, TF over GST control) |
| CGACTC | 1.37 fold enrichment (6-mer frequency, TF over GST control) |
| AAGTCC | 1.08 fold enrichment (6-mer frequency, TF over GST control) |
| ATTTAA | 1.62 fold enrichment (6-mer frequency, TF over GST control) |
| CCTGAC | 1.2 fold enrichment (6-mer frequency, TF over GST control) |
| CCCGAT | 1.38 fold enrichment (6-mer frequency, TF over GST control) |
| TAGTAT | 1.55 fold enrichment (6-mer frequency, TF over GST control) |
| AAACCT | 1.15 fold enrichment (6-mer frequency, TF over GST control) |
| GTCTCG | 1.55 fold enrichment (6-mer frequency, TF over GST control) |
| ACTTCA | 1.18 fold enrichment (6-mer frequency, TF over GST control) |
| CTCAAT | 1.17 fold enrichment (6-mer frequency, TF over GST control) |
| CCAATA | 1.12 fold enrichment (6-mer frequency, TF over GST control) |
| GCCTTA | 1.3 fold enrichment (6-mer frequency, TF over GST control) |

| Sequence | binding signal |
| --- | --- |
| GATTCA | 1.13 fold enrichment (6-mer frequency, TF over GST control) |
| GCTCCA | 1.16 fold enrichment (6-mer frequency, TF over GST control) |
| TCCTTT | 1.57 fold enrichment (6-mer frequency, TF over GST control) |
| CATTCT | 2.56 fold enrichment (6-mer frequency, TF over GST control) |
| TTCCTG | 1.63 fold enrichment (6-mer frequency, TF over GST control) |
| CCTCCT | 1.3 fold enrichment (6-mer frequency, TF over GST control) |
| TATGAT | 1.31 fold enrichment (6-mer frequency, TF over GST control) |
| CGATCT | 1.54 fold enrichment (6-mer frequency, TF over GST control) |
| AGCTAT | 1.12 fold enrichment (6-mer frequency, TF over GST control) |
| TTATGC | 1.58 fold enrichment (6-mer frequency, TF over GST control) |
| CTTGCC | 1.1 fold enrichment (6-mer frequency, TF over GST control) |
| TATCAT | 1.16 fold enrichment (6-mer frequency, TF over GST control) |
| ATTTCA | 1.26 fold enrichment (6-mer frequency, TF over GST control) |
| TCTCGA | 5.05 fold enrichment (6-mer frequency, TF over GST control) |
| TACGCT | 1.28 fold enrichment (6-mer frequency, TF over GST control) |
| CTGCTG | 1.09 fold enrichment (6-mer frequency, TF over GST control) |
| GCCTCG | 1.31 fold enrichment (6-mer frequency, TF over GST control) |
| TATTGA | 1.14 fold enrichment (6-mer frequency, TF over GST control) |
| TTGATA | 1.19 fold enrichment (6-mer frequency, TF over GST control) |
| TGGATG | 1.52 fold enrichment (6-mer frequency, TF over GST control) |

Each sequence was assayed against T1, SPIC (Homo sapiens, UniProt Q8N5J4 1-248) in the same assay as above. Settings: protein: recombinant; tags: N-terminal GST; dsDNA, one strand shown.
T1 sequence: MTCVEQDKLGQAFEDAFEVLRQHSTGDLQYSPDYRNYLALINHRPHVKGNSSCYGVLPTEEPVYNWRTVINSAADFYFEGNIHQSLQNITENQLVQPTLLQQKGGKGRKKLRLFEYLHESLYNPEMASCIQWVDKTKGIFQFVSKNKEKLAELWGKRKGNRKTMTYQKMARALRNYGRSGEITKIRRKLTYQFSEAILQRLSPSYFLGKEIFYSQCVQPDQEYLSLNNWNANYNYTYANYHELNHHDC
In short: as §1

| Sequence | binding signal |
| --- | --- |
| ATATAC | 1.17 fold enrichment (6-mer frequency, TF over GST control) |
| CTTTCC | 1.82 fold enrichment (6-mer frequency, TF over GST control) |
| ACGTCT | 1.17 fold enrichment (6-mer frequency, TF over GST control) |
| TCTACT | 1.51 fold enrichment (6-mer frequency, TF over GST control) |
| TTGGTT | 1.47 fold enrichment (6-mer frequency, TF over GST control) |
| GTTCTG | 1.1 fold enrichment (6-mer frequency, TF over GST control) |
| ATGGTT | 1.33 fold enrichment (6-mer frequency, TF over GST control) |
| TCCTTG | 1.23 fold enrichment (6-mer frequency, TF over GST control) |
| CGACTC | 1.64 fold enrichment (6-mer frequency, TF over GST control) |
| AAGTCC | 1.3 fold enrichment (6-mer frequency, TF over GST control) |
